“And” between values parts separate entries of the source, which are not always exact repeats. Equal entries are not always repeated. For some assays here: Entries with a potency or affinity are not part of this list.
Tests used:
Design in all cases: scale not given: direction of the effect not stated beside the values
[1] = molecular target: Protein translocase subunit SecA (Escherichia coli (strain K12)) (UniProt P10408); assay: Assay to Identify E. coli SecA ATPase Inhibitors; format: functional; conditions: 30 µM
Sequence of Protein translocase subunit SecA (Escherichia coli (strain K12)) (P10408 whole entry): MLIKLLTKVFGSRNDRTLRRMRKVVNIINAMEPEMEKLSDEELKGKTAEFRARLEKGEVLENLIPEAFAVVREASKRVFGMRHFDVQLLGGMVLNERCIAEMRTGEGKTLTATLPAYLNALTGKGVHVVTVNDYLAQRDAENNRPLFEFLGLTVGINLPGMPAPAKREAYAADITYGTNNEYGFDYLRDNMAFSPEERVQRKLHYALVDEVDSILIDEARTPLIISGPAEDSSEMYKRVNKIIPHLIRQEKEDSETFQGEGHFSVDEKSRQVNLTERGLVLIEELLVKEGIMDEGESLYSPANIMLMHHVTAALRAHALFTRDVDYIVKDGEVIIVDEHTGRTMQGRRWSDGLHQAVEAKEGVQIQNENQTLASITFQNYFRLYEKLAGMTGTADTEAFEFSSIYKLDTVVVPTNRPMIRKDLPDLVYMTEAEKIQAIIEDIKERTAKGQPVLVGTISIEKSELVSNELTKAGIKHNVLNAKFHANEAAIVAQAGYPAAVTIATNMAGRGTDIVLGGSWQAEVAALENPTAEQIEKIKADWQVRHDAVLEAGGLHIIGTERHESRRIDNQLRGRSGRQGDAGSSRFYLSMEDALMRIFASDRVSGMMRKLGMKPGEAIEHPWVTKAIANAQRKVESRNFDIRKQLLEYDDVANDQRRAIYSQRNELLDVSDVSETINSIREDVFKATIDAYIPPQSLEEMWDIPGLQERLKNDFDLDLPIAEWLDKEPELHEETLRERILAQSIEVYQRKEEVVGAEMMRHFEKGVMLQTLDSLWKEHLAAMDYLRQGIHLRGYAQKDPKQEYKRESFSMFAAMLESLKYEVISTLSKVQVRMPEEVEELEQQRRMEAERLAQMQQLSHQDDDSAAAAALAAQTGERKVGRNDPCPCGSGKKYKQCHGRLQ

[2] = molecular target: T1, Ubiquitin-activating enzyme e1, putative (Leishmania donovani (strain BPK282A1)) (UniProt E9BSI1); assay: Leishmania donovani Ubiquitin Activating Enzyme (LdE1); format: functional; conditions: 30 µM
T1 sequence (whole entry): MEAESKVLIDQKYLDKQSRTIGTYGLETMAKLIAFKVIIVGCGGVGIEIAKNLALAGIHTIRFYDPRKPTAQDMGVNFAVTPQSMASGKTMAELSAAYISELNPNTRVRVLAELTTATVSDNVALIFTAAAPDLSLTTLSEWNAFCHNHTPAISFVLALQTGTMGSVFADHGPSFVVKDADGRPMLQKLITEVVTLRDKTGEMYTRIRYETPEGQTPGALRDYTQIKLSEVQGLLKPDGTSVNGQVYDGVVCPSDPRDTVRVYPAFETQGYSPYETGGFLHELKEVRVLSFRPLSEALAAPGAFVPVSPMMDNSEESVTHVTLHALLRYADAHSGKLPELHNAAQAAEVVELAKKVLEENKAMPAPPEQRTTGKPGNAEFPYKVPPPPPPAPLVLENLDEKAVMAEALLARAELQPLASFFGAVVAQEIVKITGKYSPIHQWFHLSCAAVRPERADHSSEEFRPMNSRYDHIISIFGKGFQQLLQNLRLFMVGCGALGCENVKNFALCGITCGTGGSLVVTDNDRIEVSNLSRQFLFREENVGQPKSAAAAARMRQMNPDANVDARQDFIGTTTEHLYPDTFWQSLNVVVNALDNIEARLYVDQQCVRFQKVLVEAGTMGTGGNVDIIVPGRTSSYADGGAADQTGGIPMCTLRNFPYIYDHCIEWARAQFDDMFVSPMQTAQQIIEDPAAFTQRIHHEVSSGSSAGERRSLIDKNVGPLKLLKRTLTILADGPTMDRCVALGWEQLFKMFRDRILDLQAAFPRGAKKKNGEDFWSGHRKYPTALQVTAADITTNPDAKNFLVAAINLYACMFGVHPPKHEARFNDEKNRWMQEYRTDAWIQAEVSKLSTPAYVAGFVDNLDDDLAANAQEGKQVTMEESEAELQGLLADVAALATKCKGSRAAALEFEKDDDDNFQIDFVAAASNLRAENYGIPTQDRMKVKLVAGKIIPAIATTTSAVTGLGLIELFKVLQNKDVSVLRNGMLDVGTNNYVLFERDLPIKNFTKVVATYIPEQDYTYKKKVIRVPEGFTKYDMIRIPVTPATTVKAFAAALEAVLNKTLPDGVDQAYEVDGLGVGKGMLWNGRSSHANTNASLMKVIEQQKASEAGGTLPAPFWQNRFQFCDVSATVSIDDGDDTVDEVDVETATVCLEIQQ

[3] = molecular target: AMP-activated protein kinase, AMPK (Homo sapiens) (UniProt P54646+O43741+P54619+Q9UGJ0+Q9Y478+Q13131+Q9UGI9); assay: AMP-dependent Kinase enzyme assay. An in vitro enzyme assay that detects ADP turnover that is directly proportional to AMPK activity. This uses naive AMPK that is activated during the assay with MK-8722; format: functional; conditions: 30 µM
[4] = molecular target: Sialic acid-binding Ig-like lectin 9 (Homo sapiens) (UniProt Q9Y336); assay: Hs-Siglec9 ALPHAscreen SOP 20170721; conditions: 10 µM
Sequence of Sialic acid-binding Ig-like lectin 9 (Homo sapiens) (Q9Y336 whole entry): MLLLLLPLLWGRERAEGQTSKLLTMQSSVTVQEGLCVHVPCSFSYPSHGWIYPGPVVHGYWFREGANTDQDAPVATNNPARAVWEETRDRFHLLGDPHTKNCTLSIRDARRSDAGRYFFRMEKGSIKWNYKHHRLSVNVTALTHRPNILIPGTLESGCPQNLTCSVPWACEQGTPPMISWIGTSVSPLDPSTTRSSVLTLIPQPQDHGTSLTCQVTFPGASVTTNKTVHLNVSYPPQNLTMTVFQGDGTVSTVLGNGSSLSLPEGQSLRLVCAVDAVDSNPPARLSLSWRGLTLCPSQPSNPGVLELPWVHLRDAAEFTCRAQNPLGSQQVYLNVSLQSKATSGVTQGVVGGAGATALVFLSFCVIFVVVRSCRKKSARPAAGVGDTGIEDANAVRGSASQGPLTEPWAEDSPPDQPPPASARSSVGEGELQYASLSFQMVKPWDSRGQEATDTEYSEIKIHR

Trypanosoma cruzi = assay: Trypanosoma cruzi phosphomannomutase and mannose-1-phosphate guanylyltransferase assay; format: functional; conditions: 10 µM
[5] = molecular target: T2, Arginase-2, mitochondrial (Homo sapiens) (UniProt P78540); assay: in vitro enzyme assay to detect the production of urea directly proportional to the activity of Arginase II; format: functional; conditions: 33.3 µM; also: in the data most compounds retested in dose-response had high values
T2 sequence (whole entry): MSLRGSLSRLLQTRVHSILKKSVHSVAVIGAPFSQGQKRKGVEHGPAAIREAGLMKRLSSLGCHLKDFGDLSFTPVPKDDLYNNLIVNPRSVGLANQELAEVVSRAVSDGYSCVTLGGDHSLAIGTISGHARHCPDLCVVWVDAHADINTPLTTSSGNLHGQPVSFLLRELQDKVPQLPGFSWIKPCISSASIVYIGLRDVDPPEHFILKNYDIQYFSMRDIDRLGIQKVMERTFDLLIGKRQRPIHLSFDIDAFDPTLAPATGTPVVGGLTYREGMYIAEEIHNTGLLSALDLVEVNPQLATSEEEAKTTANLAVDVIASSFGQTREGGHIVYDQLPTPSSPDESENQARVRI

[6] = molecular target: T3, Proteasome subunit beta (Trypanosoma cruzi) (UniProt O96673); assay: Trypanosoma cruzi proteasome chymotrypsin-like activity (TcProtChymo) assay.; also: in the data most compounds retested in dose-response had high values; format: functional; conditions: 9.37 µM
T3 sequence (whole entry): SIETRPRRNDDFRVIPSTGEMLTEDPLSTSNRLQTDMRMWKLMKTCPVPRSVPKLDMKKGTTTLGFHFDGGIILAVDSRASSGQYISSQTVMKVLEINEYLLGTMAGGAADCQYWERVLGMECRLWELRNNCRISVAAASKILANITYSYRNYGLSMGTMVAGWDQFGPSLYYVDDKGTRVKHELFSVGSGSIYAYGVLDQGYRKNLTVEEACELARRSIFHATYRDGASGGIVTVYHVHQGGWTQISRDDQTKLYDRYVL

N/A = assay: Trypanosoma cruzi proteasome luciferase counter-screen; format: functional; conditions: 9.37 µM
Homo sapiens = organism: Homo sapiens; assay: To identify inhibition of the IFN signalling (Jak-Stat) pathway via expression of an eGFP reporter gene under the control of an IFN-stimulated response element (ISRE) containing MxA promoter.; format: functional; conditions: 30 µM
[7] = molecular target: T4, Tyrosyl-tRNA synthetase, putative (Trypanosoma cruzi (strain CL Brener)) (UniProt Q4DSP6); assay: Trypanosoma cruzi tyrosyl tRNA synthetase (TcYRS) _High Tyrosine SOP; format: functional; conditions: 30 µM; also: in the data most compounds retested in dose-response had high values
T4 sequence (whole entry): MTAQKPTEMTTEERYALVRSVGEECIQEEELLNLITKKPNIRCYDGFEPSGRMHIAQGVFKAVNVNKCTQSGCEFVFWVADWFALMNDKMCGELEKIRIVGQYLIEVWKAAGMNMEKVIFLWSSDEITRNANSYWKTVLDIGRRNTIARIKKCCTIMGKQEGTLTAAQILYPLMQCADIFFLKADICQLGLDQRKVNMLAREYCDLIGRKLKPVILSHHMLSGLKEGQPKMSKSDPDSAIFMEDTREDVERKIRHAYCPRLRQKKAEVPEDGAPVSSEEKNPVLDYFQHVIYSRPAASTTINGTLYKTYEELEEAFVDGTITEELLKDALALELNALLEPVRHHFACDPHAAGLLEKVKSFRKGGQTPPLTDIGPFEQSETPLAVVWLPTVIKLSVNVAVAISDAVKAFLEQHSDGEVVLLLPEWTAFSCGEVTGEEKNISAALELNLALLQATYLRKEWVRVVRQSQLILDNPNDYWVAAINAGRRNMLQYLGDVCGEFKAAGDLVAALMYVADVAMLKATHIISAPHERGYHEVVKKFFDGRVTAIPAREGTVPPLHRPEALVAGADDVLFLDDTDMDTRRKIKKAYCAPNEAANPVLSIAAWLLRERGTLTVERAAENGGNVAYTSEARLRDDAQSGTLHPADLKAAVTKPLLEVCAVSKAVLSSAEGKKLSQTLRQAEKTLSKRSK

[8] = molecular target: T4, Tyrosyl-tRNA synthetase, putative (Trypanosoma cruzi (strain CL Brener)); assay: Trypanosoma cruzi tyrosyl tRNA synthetase (TcYRS) SOP; format: functional; conditions: 30 µM
[9] = molecular target: Chromo domain-containing protein 1 (Saccharomyces cerevisiae (strain ATCC 204508 / S288c) (Baker's yeast)) (UniProt P32657); assay: ScCHD-1 Enzyme Inhibition Assay; format: functional; conditions: 30 µM; also: in the data most compounds retested in dose-response had high values
Sequence of Chromo domain-containing protein 1 (Saccharomyces cerevisiae (strain ATCC 204508 / S288c) (Baker's yeast)) (P32657 whole entry, the tested form may be a part): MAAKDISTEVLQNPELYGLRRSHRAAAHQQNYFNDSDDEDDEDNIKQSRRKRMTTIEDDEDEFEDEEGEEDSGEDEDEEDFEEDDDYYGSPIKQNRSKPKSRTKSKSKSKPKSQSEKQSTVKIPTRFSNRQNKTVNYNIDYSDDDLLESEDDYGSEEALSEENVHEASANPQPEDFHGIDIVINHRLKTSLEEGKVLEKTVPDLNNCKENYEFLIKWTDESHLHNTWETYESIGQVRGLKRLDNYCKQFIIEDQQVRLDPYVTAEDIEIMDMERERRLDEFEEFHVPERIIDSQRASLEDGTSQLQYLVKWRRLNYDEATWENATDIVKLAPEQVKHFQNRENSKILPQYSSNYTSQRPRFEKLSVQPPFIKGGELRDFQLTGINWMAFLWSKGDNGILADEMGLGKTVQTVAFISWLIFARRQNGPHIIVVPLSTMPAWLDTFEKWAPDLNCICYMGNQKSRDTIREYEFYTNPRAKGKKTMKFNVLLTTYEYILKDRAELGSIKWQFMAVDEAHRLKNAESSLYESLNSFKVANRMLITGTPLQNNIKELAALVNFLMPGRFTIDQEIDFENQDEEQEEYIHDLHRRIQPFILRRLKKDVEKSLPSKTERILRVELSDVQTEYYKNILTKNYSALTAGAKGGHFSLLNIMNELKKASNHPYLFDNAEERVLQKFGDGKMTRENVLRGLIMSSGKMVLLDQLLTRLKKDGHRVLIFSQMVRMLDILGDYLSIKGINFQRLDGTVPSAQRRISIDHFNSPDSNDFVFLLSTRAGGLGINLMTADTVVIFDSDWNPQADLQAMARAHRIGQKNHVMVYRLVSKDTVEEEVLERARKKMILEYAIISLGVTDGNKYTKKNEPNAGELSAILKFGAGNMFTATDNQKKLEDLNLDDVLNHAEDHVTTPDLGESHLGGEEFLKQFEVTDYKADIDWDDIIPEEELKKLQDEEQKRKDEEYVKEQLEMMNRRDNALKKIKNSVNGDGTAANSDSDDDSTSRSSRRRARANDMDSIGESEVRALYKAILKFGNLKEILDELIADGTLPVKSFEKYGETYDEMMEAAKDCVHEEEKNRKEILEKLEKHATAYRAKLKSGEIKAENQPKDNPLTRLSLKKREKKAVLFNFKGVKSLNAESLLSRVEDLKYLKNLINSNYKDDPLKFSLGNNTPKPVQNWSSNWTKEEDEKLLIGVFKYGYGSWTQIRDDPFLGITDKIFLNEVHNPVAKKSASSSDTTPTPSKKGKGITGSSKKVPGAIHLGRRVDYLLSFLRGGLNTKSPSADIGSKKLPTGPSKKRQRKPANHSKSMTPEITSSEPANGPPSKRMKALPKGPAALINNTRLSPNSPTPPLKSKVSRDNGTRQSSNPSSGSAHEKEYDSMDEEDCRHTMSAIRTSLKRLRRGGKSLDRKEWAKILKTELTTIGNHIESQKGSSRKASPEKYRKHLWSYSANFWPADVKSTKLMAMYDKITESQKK

SMILES	Percent Effect [1] [%]	Percent Effect [2] [%]	Percent Effect [3] [%]	Percent Effect [4] [%]	Percent Effect (Trypanosoma cruzi) [%]	Percent Effect [5] [%]	Percent Effect [6]	Percent Effect (N/A)	Percent Effect (Homo sapiens) [%]	Percent Effect [7] [%]	Percent Effect [8] [%]	Percent Effect [9] [%]
COc1cccc(-c2nc(C)c(C(=O)NC(CO)CCSC)s2)c1 (stereo not given)	-3.43	1.33	7.43	6.12	-2.36	-11.4	30.1% and 33.3% and 30.7%	26.5% and 29.5%	15.6	4.23	7.69	-7.42
Cc1nc(CN2CCOC(CNc3cccnn3)C2)oc1C (stereo not given)	-1.3	0	-22.1	-5.8	0.283	28.9	30.6% and 26.7% and 36.4%	11.3% and 10.2%	11.3	2.46	-8.64	-0.197
CCN(C)c1ncnc2c1CCN(C(=O)c1ccno1)CC2	-6.78	13.3	0.989	3.39	-4.05	-46.4	5.81%	–	-5.04	4.17	7.5	-5.33
O=c1[nH]c(CN(Cc2ccco2)C2CCCC2)nc2ccccc12	-2.15	18.2	7.19	1.72	3.75	0.712	10.5%	–	26.1	8.74	24.4	-9.34
Cc1ccc2nc(C3CCN(CCO)CC3)nn2c1	1.65	10.7	6.44	9.27	-2.51	-59.7	4.79%	–	23.1	2.08	10	-0.68
CC(C)c1n[nH]c(C(=O)Nc2ccncc2)c1Br	-1.59	7.59	60	0.333	-3.31	4.18	97% and 96.6% and 95.9%	81.8% and 83.2%	58.2	4.43	8.86	-3.82
Cc1ccc(C(=O)CCC(=O)N2CCC(c3nncn3C)CC2)cc1	-8.28	15.6	-6.09	19.9	5.24	1.78	11.3%	–	9.84	5.83	24.4	-1.85
c1csc(-c2nc(CN3CCCC3Cn3cncn3)co2)c1 (stereo not given)	-2.28	-5.48	-7.9	1.3	6.86	-3.18	5.68%	–	-9.88	2.15	5	-3.71
Cc1cc2n(n1)CC(CNCc1ccnc(-n3ccnc3C)c1)CN2 (stereo not given)	-2.38	26.3	-14.2	-7.03	7.52	-4.98	22.9%	–	4.37	3.43	17.1	-13.8
c1cnc(N2CCC3(CCN(Cc4ccncc4)CC3)CC2)nc1	-0.982	0	7.11	7.41	-2.25	-4.14	13.1%	–	-0.931	1.08	5.13	13
COc1ccc(-c2nc(CN3CCOCS3(=O)=O)c(C)o2)cc1	-1.22	8	-8.87	2.98	-4.58	-3.12	14.8%	–	10.4	2.73	8.64	-5.54
COCCn1nc(C(=O)N(C)Cc2cnn(C)c2)ccc1=O	-6.3	15.8	-7.26	-8.02	4.38	-8.28	14.7%	–	9.08	5.32	-2.6	-9.82
COCC1CN(C(=O)CNC(C)=O)Cc2ncnn2C1 (stereo not given)	-4.16	7.79	5.62	8.97	2.65	2.76	4.99%	–	-13.1	6.45	13.6	0.679
COc1c(CNCCNC(=O)Cc2ccc(F)cc2)c(C)nn1C	-1.17	13.5	1.18	-2.01	-7.52	-4.99	13.1%	–	12.1	1.98	-18.3	-8.36
O=C(Nc1cc(C(F)(F)F)c[nH]c1=O)N1CCCSCC1	-5.05	7.79	1.88	4.65	-3.37	2.85	6.08%	–	20.5	6.8	12.2	-1.96
Fc1cccc(-c2nc(CN3CCOC(Cn4cccn4)C3)co2)c1 (stereo not given)	-5.98	2.7	-6.81	3.19	-2.36	4.81	4.68%	–	-1.08	7.39	6.17	-3.05
CN(C)c1ccc(C(=O)N2CCN(C(=O)N3CCCCC3)CC2)nn1	-6.05	7.79	4.21	10.5	5.8	-3.92	4.56%	–	3.45	0	7.32	-13.4
Cc1nocc1C(=O)N1CCc2c(CN(C)C(C)C)n[nH]c2C1	1.54	11	-4.98	8.21	3.77	-0.798	20.3%	–	21	5.21	13.6	-3.84
CCc1nc(C2CCCN(C(=O)c3ccc4[nH]nnc4c3)C2)no1 (stereo not given)	-3.01	0	1.62	0.134	-4.8	4	17.2%	–	11.3	0	0	-11.2
Cc1cncc(C(=O)N2CCC(Cn3cc(-c4ccsc4)nn3)CC2)c1	-2.48	2.7	0.205	2.1	-3.86	-0.476	11.6%	–	7.16	1.59	9.76	-1.22
CN(Cc1cccc(F)c1)C1CCN(CCc2ccccn2)CC1	-3.25	21.6	-5.03	-1.38	-0.65	-1.29	9.34%	–	20.8	3.96	13.4	-4.09
COc1ccc(OC)c(C(O)CN2CC(n3cccn3)C2)c1 (stereo not given)	-3.82	-10.5	2.67	6.6	9.02	4.98	9.52%	–	-12.8	6.37	9.76	-8.21

From ChEMBL document CHEMBL3988442, “University of Dundee, Small-Polar-MMV Screening Library” (2021)
